# Compound activity from PubChem.
# Shown are actives, neighbours in structure and some others; about 7% of the full set was active somewhere.
# proKLK7 act – proKLK7 zymogen activators, primary screen, biochemical, fluorescence intensity; purified proKLK7, EDANS-DABCYL substrate fluorescence; 100% is mature enzyme control, 0% vehicle; activation, % at 7 µM; 370,000 compounds, 0.9% hits;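 active means activation above the mean of all tested compounds plus 3 SD, computed per campaign excluding outliers beyond control limits, cut at about 13% in these data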
# ADAM10 inh – human ADAM10 inhibitors, primary screen, biochemical, QFRET, HTS. AID 720582, 2013. 370,000 compounds, 0.62% hits. inhibition, % at 7 µM. Disintegrin and metalloproteinase domain-containing protein 10 (Homo sapiens), O14672. recombinant ADAM10, EDANS/DABCYL FRET peptide cleavage, 3 h;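 active means inhibition above a per-campaign cutoff equal to the mean of compounds falling between control-based bounds plus 3 SD, cut at about 20% in these data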;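 further: 0% = DMSO wells while the 100% control is not disclosed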
# Target sequence (O14672 214-748 limits assumed): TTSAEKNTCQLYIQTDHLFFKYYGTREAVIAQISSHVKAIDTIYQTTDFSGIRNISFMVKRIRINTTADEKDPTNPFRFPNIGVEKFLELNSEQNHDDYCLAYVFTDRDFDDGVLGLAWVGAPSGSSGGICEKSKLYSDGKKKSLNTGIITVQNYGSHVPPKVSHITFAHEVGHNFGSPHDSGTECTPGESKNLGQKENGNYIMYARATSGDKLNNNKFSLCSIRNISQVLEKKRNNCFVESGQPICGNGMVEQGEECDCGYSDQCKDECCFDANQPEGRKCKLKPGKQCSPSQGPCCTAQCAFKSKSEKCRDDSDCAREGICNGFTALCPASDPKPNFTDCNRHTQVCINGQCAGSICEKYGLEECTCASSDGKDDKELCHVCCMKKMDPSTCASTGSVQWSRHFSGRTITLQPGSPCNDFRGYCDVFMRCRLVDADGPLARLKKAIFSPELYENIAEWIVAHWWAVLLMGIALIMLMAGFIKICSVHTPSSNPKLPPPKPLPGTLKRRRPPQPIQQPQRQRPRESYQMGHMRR
# ADAM17 inh – ADAM17 inhibitors, primary screen, biochemical, QFRET. Disintegrin and metalloproteinase domain-containing protein 17 (Homo sapiens), P78536. recombinant ADAM17, EDANS/DABCYL FRET peptide cleavage. inhibition, % at 6.95 µM. 370,000 compounds, 0.83% hits. AID 720648, 2013;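 active means inhibition above the mean of compounds lying between control limits plus 3 SD, set per campaign, cut at about 8.5% in these data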;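 further: 0% = DMSO-only wells as the low control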
# NR3A LBD binder – binders of NR3A ligand-binding domain, primary screen, biophysical, differential scanning fluorimetry, uHTS; NR3A LBD differential scanning fluorimetry, Tm shift; 0% = protein alone, 100% = glycine-bound protein; Tm shift relative to glycine control, % at 25 µM; 340,000 compounds, 2.5% hits; AID 1259313, 2017;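 active means melting temperature shift of at least 10% of the positive control shift, at one fixed dose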
# rCAG RNA binder – binders of r(CAG) RNA repeats, primary screen, biochemical, fluorescence | r(CAG) RNA repeat, TO-PRO-1 dye displacement fluorescence | inhibition, % at 3 µM | 370,000 compounds, 1.3% hits | AID 651821, 2012;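 active means inhibition above the plate cutoff, the mean of all test compounds on that plate plus 3 SD, cut at about 35% in these data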;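 further: 0% = DMSO alone and 100% = 100 µM mitoxantrone as full dye displacement; higher means more dye released from RNA so lower well fluorescence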
# AHR act – AHR activators, primary screen, cell-based, luminescence, luciferase reporter, human; activation, % at 5 µM; AHR-responsive luciferase reporter cells; Aryl hydrocarbon receptor (Homo sapiens), P35869; 320,000 compounds, 2.5% hits; in the data active means activation above about 47%;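 further: 0% = vehicle wells and 100% = reference agonist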
# * = called active by the depositor; i = inactive; nt = no result given.
SMILES,proKLK7 act,ADAM10 inh,ADAM17 inh,NR3A LBD binder,rCAG RNA binder,AHR act
O=C(Nc1ncccc1O)c1ccc(S(=O)(=O)Nc2ccccc2)cc1,0.1,-2.5,-2.8,nt,3.0,4.4
CC(=O)Nc1ccc(NC(=O)c2cc(-c3cc(C)cc(C)c3O)n[nH]2)cc1,-0.8,9.5,-1.7,35.4*,13.4,6.5
COC(=O)[C@]12C[C@H](CC(=O)N3CCCC3)C(=O)N(CCc3ccc(OC)c(OC)c3)C1=C[C@H](COCc1ccccc1)O[C@@H]2C,0.7,-4.0,-3.8,nt,0.5,nt
O=S(=O)(Nc1ccc(-n2cccc2)cc1)c1ccc(Cl)cc1Cl,0.0,16.5,3.0,13.5*,17.6,0.9
C/C(=N\NC(=O)c1ccccc1F)c1ccc2c(c1)Nc1ccccc1S2,0.2,1.9,4.9,9.6,8.5,-5.1
COc1cc2[nH]c(=O)n(Cc3ccc(C(=O)N4CCC(N5CCCCC5)CC4)cc3)c(=O)c2cc1OC,nt,nt,nt,0.1,nt,3.5
COCCOc1ccc(C(F)(F)F)cc1NC(=O)c1ccc(C(F)(F)F)cc1,-0.2,3.3,-1.4,-6.9,-2.7,70.1*
Cc1nc2ccc(NC(=O)c3cc(Cl)ccn3)cc2s1,-0.1,1.7,1.4,-0.1,5.0,18.7
CN(C)c1ccc(C(C[N+](=O)[O-])c2c(N)n(C)c(=O)n(C)c2=O)c(F)c1C#N (stereo not given),8.3,-24.6,-16.8,0.2,7.7,62.6*
Cc1nn(Cc2ccccc2)c(Cl)c1C(=O)OCC(=O)NC(=O)NC12CC3CC(CC(C3)C1)C2,-0.1,-3.3,-0.5,16.8*,2.1,1.1
Cc1ccc(NC(=O)CN(C)C(=O)/C=C/c2cccc(F)c2)cc1,-0.1,0.1,-5.3,1.4,-2.6,-0.3
CCCNC(=O)N1CC[C@H]2[C@@H]1c1cc(-c3ccc(F)cc3)ccc1N(C)[C@H]2CO,-0.9,-114.2,-33.4,nt,5.6,nt
COc1ccc(OCC(=O)NC(=S)Nc2ccc3c4c(cccc24)CC3)cc1,0.4,-23.5,-1.8,-3.6,2.5,5.1
COCCN(C(=O)COC(=O)c1ccccc1NCc1ccco1)c1c(N)n(Cc2ccccc2)c(=O)[nH]c1=O,-34.8,i,i,-1.0,4.0,-3.2
N[C@H](C(=O)Nc1ccc(Cl)cc1C(=O)c1ccc[nH]1)c1ccccc1,nt,-10.9,-5.5,nt,nt,nt
O=S1(=O)c2ccc(N3CCN(Cc4ccccc4F)CC3)cc2Oc2ccccc2CN1Cc1cn(Cc2ccc(C(F)(F)F)cc2)nn1,0.4,-15.2,-4.3,nt,13.4,nt
O=C(c1ccncc1)N1CCC(Oc2cccnc2)CC1,0.6,5.3,-0.9,nt,0.0,nt
C#CCOc1ccccc1CNC1CCN(Cc2ccccc2)CC1,0.0,-0.7,-2.8,0.3,-4.7,0.5
CCn1c2ccccc2c2cc(NC(=O)CSc3nnc(-c4cccc(OC)c4)n3N)ccc21,-0.2,-43.9,-1.2,-3.4,8.9,63.9*
Nc1nc2ccc(N3CCOCC3)cc2s1,0.3,-1.3,-0.4,11.7*,2.2,13.1
CC(=O)Nc1cccc(-c2cc(C(C)=O)c3n(c2=O)CCC3)c1,0.3,-8.9,-6.3,nt,1.7,nt
C/C(=N\NC(=O)c1ccccc1)c1ccc(-n2ccnc2)cc1,0.2,-2.8,-4.3,-0.3,8.0,20.9
Cc1cc(C)cc(NS(=O)(=O)c2ccc3[nH]cc(C(=O)N4CCc5ccccc54)c(=O)c3c2)c1,0.4,12.3,5.6,13.3*,19.6,26.1
CCOc1ccc2nc(NC(=O)c3ccc(S(=O)(=O)N4CCOCC4)cc3)sc2c1,6.0,-6.1,-6.5,29.3*,4.8,-0.9
COc1ccc(S(=O)(=O)Nc2cccc3c2O[C@H](CN(C)S(=O)(=O)c2ccc(F)cc2)[C@H](C)CN([C@H](C)CO)C3=O)cc1,1.0,15.7,7.8,10.4*,11.0,-1.4
SMILES,proKLK7 act,ADAM10 inh,ADAM17 inh,NR3A LBD binder,rCAG RNA binder,AHR act
Cc1cccc(NCC(=O)N/N=C/c2cccc(Br)c2)c1,0.6,-6.6,0.8,-20.0,3.7,13.7
C(=N\Nc1ccccc1)/c1nc2ccccc2s1,0.0,-0.6,1.6,2.4,11.1,69.4*
O=C(O)CCn1c2ccccc2c2nc3ccccc3nc21,-0.7,-1.8,1.4,-1.2,7.0,60.0*
NC(=O)c1ncn([C@@H]2O[C@H](C(=O)N[C@H](Cc3ccccc3)C(=O)N3CCN(CC(=O)Nc4ccccn4)CC3)[C@@H](O)[C@H]2O)n1,0.3,-10.2,-1.9,nt,-0.3,nt
Cc1ccc(NC(=O)Nc2cccc(F)c2)nc1,-1.1,2.2,-2.2,21.0*,1.9,nt
Cc1ccc(C)c(NC(=O)C(OC(=O)c2cnc(C)cn2)c2ccccc2)c1 (stereo not given),0.1,-0.4,-0.5,1.8,0.5,69.9*
Cc1cc(-c2csc(NC(=O)c3ccc(=O)[nH]c3)n2)c(C)n1Cc1ccccc1,-0.4,9.2,1.6,-2.3,18.5,-1.2
CC(=O)Nc1ccc(NC(=O)c2ccc(Cl)c(S(=O)(=O)N3CCc4ccccc43)c2)cc1,-0.1,-33.4,-9.3,13.1*,11.6,nt
Cc1ccc(-n2c(SCc3cccc(F)c3)nc3ccccc3c2=O)cc1,0.2,-7.1,-3.1,nt,6.1,nt
COc1cccc(CN(C)S(=O)(=O)c2ccccc2Br)c1,0.5,3.9,0.8,0.2,3.0,nt
O=S(=O)(c1ccc(N2CCC(c3ccc(Cl)cc3)=N2)cc1)N(CCO)CCO,-374.4,i,i,0.4,11.8,-3.3
COc1nnc(-c2ccc(N3CCCCC3)c(N)c2)c2ccccc12,0.3,0.4,2.7,-1.1,-4.8,64.3*
CC1CCC2(CC1)CCN(CCCOC(=O)Nc1cccc(C(F)(F)F)c1)C2=O (stereo not given),0.3,10.9,3.4,nt,-1.5,nt
Cc1cnc(C(=O)OC(C(=O)Nc2cc(C(F)(F)F)ccc2Cl)c2ccccc2)cn1 (stereo not given),-0.1,-15.4,-4.1,-3.8,-4.7,2.6
Cc1nc2ccc(NC(=O)c3ccc(C)c(S(=O)(=O)N4CCOCC4)c3)cc2s1,0.4,1.1,-4.6,13.3*,7.2,0.0
O=C(CSc1nccn1Cc1ccccc1)NC1CCCC1,-0.5,5.2,0.6,-0.9,-3.1,0.6
Cc1ccc(C(=O)c2oc3ccccc3c2NC(=O)c2cc(-c3cc(C)ccc3O)n[nH]2)cc1,-0.6,-6.7,-3.2,22.3*,8.9,-6.4
CCCCCCCN(c1ccccc1)[C@@H]1C[C@H]2CCCC(=O)N3CC[C@@H](C1)[C@@H]23,-0.3,15.0,5.6,18.8*,-3.1,nt
O=C(NC(=S)N(Cc1ccccc1)c1ccccn1)C1CC1,-0.2,0.3,-5.5,17.5*,-0.1,1.0
Cc1c(C(=O)NCCCn2ccnc2)oc2ccccc12,-1.0,-4.1,-0.3,0.2,-2.2,58.9*
